The values below come from PubChem BioAssay (EPA / NIEHS).

Active and inactive are the calls of the source. Rule for the calls: active = hit-call score of the fitted dose curve at least 0.9, where 1 is the maximum; inactive = score below 0.9.

Test [1] is described as follows: ATG_ISRE_CIS: Attagene CIS-FACTORIAL HepG2 Assay for human Interferon Regulatory Factor 1 (IRF1) binding to an Interferon-Stimulated Response Element (ISRE) (AID 2282948). The note with it: HepG2 ISRE cis-reporter (Attagene), mRNA transcription readout; actives raise or lower the signal. The procedure, abridged: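 Uses HepG2 liver cells transfected with cis-regulated reporters and measures mRNA 24 h post-dosing through RT-PCR, primer-extension labelling and capillary electrophoresis, with DMSO as negative control.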

Test [2] is described as follows: ATG_M_32_CIS: Attagene CIS-FACTORIAL HepG2 Assay for M32 Transcription Factor (Internal Marker) (AID 2282949).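 Note: background control marker of the multiplexed CIS panel rather than a real target.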 The following applies: HepG2 Attagene cis-factorial M32 reporter, mRNA; actives raise or lower the signal. Summed up:
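Using DMSO as baseline, bidirectional curve fits were applied to reporter mRNA signals. These came from transiently transfected HepG2 cells exposed for 24 h, with RNA analysed by RT-PCR, FAM primer extension, HpaI digestion and CE.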

The nature of test [3]: ATG_M_06_CIS: Attagene CIS-FACTORIAL HepG2 Assay for M06 Transcription Factor (Internal Marker) (AID 2282950). The note with it: HepG2 Attagene CIS-FACTORIAL M06 internal marker reporter; actives raise or lower the signal. The procedure, abridged:
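Serves as a background control readout. Transfected HepG2 exposed to compounds for 24 h, then reporter transcripts quantified by fluorescent RT-PCR and capillary electrophoresis. Both directions fitted against DMSO baseline.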

The target in test [4] is Hypoxia-inducible factor 1-alpha (Homo sapiens) (UniProt Q16665). Put plainly: ATG_HIF1a_CIS: Attagene CIS-FACTORIAL HepG2 Assay for human Hypoxia Inducible Factor 1 (HIF1A) (AID 2282951). The note with it: HepG2 Attagene cis-factorial HIF1a reporter transcription; actives raise or lower the signal. The procedure, abridged: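 Activity is fitted in both directions relative to DMSO. Reporter transcripts are read by RT-PCR, fluorescent primer extension and capillary electrophoresis after 24 h chemical treatment. The cells are HepG2 carrying transiently transfected cis-element-driven reporter units responding to endogenous factors.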
Sequence of Hypoxia-inducible factor 1-alpha (Homo sapiens) (Q16665 whole entry, looked up): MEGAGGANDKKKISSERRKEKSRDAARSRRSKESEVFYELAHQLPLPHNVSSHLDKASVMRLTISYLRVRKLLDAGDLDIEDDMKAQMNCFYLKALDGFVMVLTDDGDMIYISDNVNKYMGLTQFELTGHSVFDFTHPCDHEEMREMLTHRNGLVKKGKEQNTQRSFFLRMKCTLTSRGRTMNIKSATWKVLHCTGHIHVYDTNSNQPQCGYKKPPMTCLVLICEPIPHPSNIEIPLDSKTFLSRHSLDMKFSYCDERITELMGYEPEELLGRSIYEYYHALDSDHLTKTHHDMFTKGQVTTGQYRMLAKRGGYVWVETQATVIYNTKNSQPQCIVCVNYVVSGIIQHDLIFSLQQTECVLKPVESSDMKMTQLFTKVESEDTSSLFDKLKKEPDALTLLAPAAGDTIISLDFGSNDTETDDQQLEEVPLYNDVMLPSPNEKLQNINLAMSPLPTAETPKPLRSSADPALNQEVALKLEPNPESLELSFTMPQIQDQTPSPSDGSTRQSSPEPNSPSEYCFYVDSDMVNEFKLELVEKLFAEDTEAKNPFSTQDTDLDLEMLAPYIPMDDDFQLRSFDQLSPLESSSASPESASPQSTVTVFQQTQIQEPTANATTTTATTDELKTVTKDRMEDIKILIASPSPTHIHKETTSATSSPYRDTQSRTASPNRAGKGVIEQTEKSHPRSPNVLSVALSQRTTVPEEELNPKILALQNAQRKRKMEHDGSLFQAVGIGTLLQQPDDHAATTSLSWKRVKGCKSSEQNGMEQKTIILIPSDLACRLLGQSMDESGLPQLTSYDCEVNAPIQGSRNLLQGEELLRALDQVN

Test [5] addresses Hepatocyte nuclear factor 6 (Homo sapiens) (UniProt Q9UBC0). In words: ATG_HNF6_CIS: Attagene CIS-FACTORIAL HepG2 Assay for human Hepatocyte Nuclear Factor 6 (HNF6) (AID 2282952). The following applies: HepG2 Attagene cis-factorial HNF6 reporter transcription; actives raise or lower the signal. The procedure, abridged:
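Endogenous transcription factor activity in human HepG2 liver cells was captured through cis-regulated reporter constructs. After 24 h treatment, reporter mRNA was measured by RT-PCR with capillary electrophoresis, and activity was fitted in both directions relative to DMSO.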

Test [6] concerns the target Heat shock factor protein 1 (Homo sapiens) (UniProt Q00613). Put plainly: ATG_HSE_CIS: Attagene CIS-FACTORIAL HepG2 Assay for human Heat Shock Transcription Factor 1 (HSE) (AID 2282953). The note with it: HepG2 HSE cis-reporter, Attagene RNA transcription; actives raise or lower the signal. The procedure, abridged: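 Endogenous transcription factor activity in transiently transfected HepG2, read as reporter mRNA by RT-PCR with fluorescent capillary electrophoresis after 24 h. Gain or loss of signal fitted versus DMSO baseline.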

Test [7] is described as follows: ATG_MRE_CIS: Attagene CIS-FACTORIAL HepG2 Assay for human Metal Responsive Element (MRE) (AID 2282954). The following applies: HepG2 MRE cis-reporter transcription, Attagene multiplex; actives raise or lower the signal. The procedure, abridged: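 Multiplexed cis-reporter assay in human HepG2 liver cells, 24 h incubation with test chemical. Reporter transcripts measured by RT-PCR and capillary electrophoresis; values from bidirectional curve fitting versus DMSO.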

The nature of test [8]: ATG_PBREM_CIS: Attagene CIS-FACTORIAL HepG2 Assay for human Phenobarbital-responsive Enhancer Module (PBREM) (AID 2282955). The note with it: HepG2 PBREM cis-reporter, Attagene multiplexed transcription; actives raise or lower the signal. The procedure, abridged:
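Endogenous transcription factor activity was read from reporter transcripts in transiently transfected human HepG2 liver cells after 24 h dosing. RT-PCR products were fluorescently labelled, HpaI-cut and sized by capillary electrophoresis; activity fitted bidirectionally against DMSO baseline.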

Test [9] is described as follows: ATG_GRE_CIS: Attagene CIS-FACTORIAL HepG2 Assay for human Glucocorticoid Response Elements (GRE) (AID 2282947). The following applies: HepG2 GRE cis-reporter, Attagene multiplex mRNA; actives raise or lower the signal. Summed up:
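Multiplexed cis-reporter mRNA induction, HepG2, 24 h post-dose. RT-PCR, FAM-labelled, HpaI-digested amplicons by CE. Bidirectional fit vs DMSO.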

Test [10] deals with Paired box protein Pax-6 (Homo sapiens) (UniProt P26367). In words: ATG_Pax6_CIS: Attagene CIS-FACTORIAL HepG2 Assay for human Paired Box 6 (PAX6) (AID 2282956). The following applies: HepG2 CIS-FACTORIAL PAX6 reporter transcription, RNA readout; actives raise or lower the signal. The procedure, abridged: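 DMSO-referenced bidirectional fits of reporter mRNA fluorescence; HepG2 with transient cis-promoter MRTUs, 24 h post-dose, RT-PCR plus capillary electrophoresis detection.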
Sequence of Paired box protein Pax-6 (Homo sapiens) (P26367 whole entry, looked up): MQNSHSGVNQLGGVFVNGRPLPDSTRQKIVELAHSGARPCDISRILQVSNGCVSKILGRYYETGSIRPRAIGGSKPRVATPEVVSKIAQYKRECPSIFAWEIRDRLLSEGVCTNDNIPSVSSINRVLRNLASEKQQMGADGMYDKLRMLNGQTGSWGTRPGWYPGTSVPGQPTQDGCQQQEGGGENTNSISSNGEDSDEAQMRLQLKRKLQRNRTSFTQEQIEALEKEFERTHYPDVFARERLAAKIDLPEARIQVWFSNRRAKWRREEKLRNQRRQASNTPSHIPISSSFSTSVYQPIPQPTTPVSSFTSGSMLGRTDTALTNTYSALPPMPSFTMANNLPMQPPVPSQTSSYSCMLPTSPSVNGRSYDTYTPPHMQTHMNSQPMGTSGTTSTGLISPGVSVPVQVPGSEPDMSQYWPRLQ

Sequence of Heat shock factor protein 1 (Homo sapiens) (Q00613 whole entry, looked up): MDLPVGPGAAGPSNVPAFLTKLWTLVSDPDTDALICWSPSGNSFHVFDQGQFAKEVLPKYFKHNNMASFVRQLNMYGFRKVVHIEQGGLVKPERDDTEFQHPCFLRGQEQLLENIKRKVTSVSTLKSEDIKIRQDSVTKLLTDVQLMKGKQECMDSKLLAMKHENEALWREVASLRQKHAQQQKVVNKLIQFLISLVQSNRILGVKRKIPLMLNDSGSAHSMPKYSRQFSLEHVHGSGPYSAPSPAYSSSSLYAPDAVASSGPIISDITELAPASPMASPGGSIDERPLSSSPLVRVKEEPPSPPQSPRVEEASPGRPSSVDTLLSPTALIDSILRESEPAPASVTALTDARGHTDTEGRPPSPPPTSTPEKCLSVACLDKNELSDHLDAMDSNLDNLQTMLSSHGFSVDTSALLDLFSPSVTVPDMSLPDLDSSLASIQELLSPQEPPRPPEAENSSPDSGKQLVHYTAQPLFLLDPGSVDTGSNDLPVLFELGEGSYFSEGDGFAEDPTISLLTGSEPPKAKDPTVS
Sequence of Hepatocyte nuclear factor 6 (Homo sapiens) (Q9UBC0 whole entry, looked up): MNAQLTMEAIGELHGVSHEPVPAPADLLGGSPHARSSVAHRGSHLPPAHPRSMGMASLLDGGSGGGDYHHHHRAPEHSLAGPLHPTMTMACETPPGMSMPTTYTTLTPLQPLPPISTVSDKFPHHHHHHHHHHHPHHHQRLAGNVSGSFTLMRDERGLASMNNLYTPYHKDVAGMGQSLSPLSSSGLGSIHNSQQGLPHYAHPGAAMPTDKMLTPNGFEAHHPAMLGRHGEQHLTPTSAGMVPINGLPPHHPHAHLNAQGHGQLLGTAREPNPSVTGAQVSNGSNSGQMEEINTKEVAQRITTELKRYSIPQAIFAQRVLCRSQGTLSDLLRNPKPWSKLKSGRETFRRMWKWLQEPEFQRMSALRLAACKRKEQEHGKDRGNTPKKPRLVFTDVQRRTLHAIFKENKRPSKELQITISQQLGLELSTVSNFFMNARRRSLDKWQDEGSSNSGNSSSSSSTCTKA

With `CSc1nc(NC(C)C)nc(NC(C)C)n1`, the result in test [1], in test [2], in test [3], in test [4], in test [5] and in test [6] was inactive. Further, the outcome in test [7] and in [8] was inactive.

Take `CCc1cnc(C2=NC(C)(C(C)C)C(=O)N2)c(C(=O)O)c1` (stereo not given): the molecule was called inactive in [9], in [2], in test [4], in test [5], in test [6] and in [7]. Further, the outcome in test [8] and in test [10] was inactive.

Take `CNC(=O)ON=C(SC)C(=O)N(C)C`: the molecule was classed as inactive in [2], in [3], in test [4], in [5], in test [6] and in test [7]. The result in [8] was inactive.

For the molecule `CC(COc1ccc(Oc2ccccc2)cc1)Oc1ccccn1` (stereo not given), the result in test [1], in [2], in test [3], in [4], in test [5] and in test [7] was inactive. In addition, the AC50 in test [8] was 13.8 µM (active).

`CCCCSP(=O)(SCCCC)SCCCC`: the AC50 in [9] is 50 µM (active); in test [2] it was 77.9 µM (active); in [7], 23.4 µM (active); in test [8], 50 µM (active). Besides, the molecule was called inactive in test [4], in test [5], in [6] and in test [10].

Consider `CN(C)NC(=O)CCC(=O)O`, for which the molecule was called inactive in [1], in test [2], in [3], in [4], in test [5] and in test [6]. Besides, the molecule was called inactive in test [7], in test [8] and in test [10].

Consider `Cc1nn(-c2cc(NS(C)(=O)=O)c(Cl)cc2Cl)c(=O)n1C(F)F`, for which the result in test [1], in test [2], in [4], in [5], in [6] and in test [7] was inactive.

On to `CC(=NC#N)N(C)Cc1ccc(Cl)nc1`, for which the molecule was called inactive in test [2], in [4], in test [5], in test [6] and in [7].

With `CC(C1CC1)C(O)(Cn1cncn1)c1ccc(Cl)cc1` (stereo not given), the outcome in test [1], in test [2], in test [3], in test [4], in [5] and in [6] was inactive. The molecule was classed as inactive in [7] and in test [10].

Consider `COc1cccc(C(=O)NN(C(=O)c2cc(C)cc(C)c2)C(C)(C)C)c1C`, for which the result in test [1], in test [2], in test [4], in test [5], in test [6] and in test [7] was inactive. In addition, the result in test [10] was inactive. Further, in test [8], the AC50 was 3.46 µM (active).

On to `CON=C(C(=O)OC)c1ccccc1CON=C(C)c1cccc(C(F)(F)F)c1`, for which the call in [2], in test [3], in [4], in [5] and in [8] was inactive. For the same molecule, the AC50 is 24.1 µM (active) in test [6] and 68.9 µM (active) in test [7].

For `CCCSP(=O)(OCC)Oc1ccc(Br)cc1Cl` (stereo not given), the call in test [1], in [2], in test [3], in test [4], in test [5] and in [6] was inactive. Besides, the call in test [7], in test [8] and in test [10] was inactive.

`CCc1cccc(C)c1N(C(=O)CCl)C(C)COC` (stereo not given): the molecule was called inactive in test [2], in test [4], in test [5], in test [6], in [7] and in [10]. In addition, in test [8], the AC50 is 7.5 µM (active).

As for `Nc1c(Cl)cc([N+](=O)[O-])cc1Cl`, the figures for the AC50 in test [9] and in [7] were 86.3 µM (active) and 64.6 µM (active), respectively. For the same molecule, the molecule was classed as inactive in test [2], in [4], in test [5], in [6], in test [8] and in [10].

As to `CC(C)[C@H](C(=O)O[C@H](C#N)c1cccc(Oc2ccccc2)c1)c1ccc(Cl)cc1`, the result in [1], in [2], in test [4], in [5], in test [6] and in test [7] was inactive. Also, in [10], the molecule was called inactive. Moreover, the AC50 in [8] is 9.24 µM (active).

In the case of `CCOC(=O)CC(SP(=O)(OC)OC)C(=O)OCC` (stereo not given), the outcome in [9], in [2], in test [4], in [5], in [6] and in [7] was inactive. Moreover, the result in [8] and in test [10] was inactive.

In the case of `CN(C)[C@@H]1C(=O)C(C(N)=O)=C(O)[C@@]2(O)C(=O)C3=C(O)c4c(O)cccc4[C@@](C)(O)[C@H]3[C@H](O)[C@@H]12`, the molecule was called inactive in [2], in test [5], in test [6], in [7] and in [10].

Turning to `C#CCC1=C(C)C(OC(=O)C2C(C=C(C)C)C2(C)C)CC1=O` (stereo not given), the AC50 in test [2] is 90.5 µM (active); in [4], 50 µM (active); in [5] it was 50 µM (active); in test [6], 74.8 µM (active); in [7], 72.2 µM (active); in [8] it was 4.27 µM (active). In test [3], the result was inactive.

As for `S=C1NCCN1`, the call in [1], in test [2], in test [4], in test [5], in test [6] and in test [7] was inactive. Moreover, the molecule was classed as inactive in [10].

What is called AC50 is the concentration giving half of the maximal activity seen.
